Results as given in ChEMBL document CHEMBL3988442, “University of Dundee, Small-Polar-MMV Screening Library” (2021).
The whole screen tested about 48,000 compounds, of which about 13,000 (27%) showed an effect of 50% or more. Some of the results follow.

test system: Wolbachia pipientis; assay: Anti-Wolbachia Cell-Based Screen; type: functional; design: scale not given: in the data most compounds retested in dose-response had high values; conditions: 5 µM

SMILES	Percent Effect
COCc1nc(CNC(=O)c2cc(C)c(C)[nH]c2=O)no1	-2.692%
CS(=O)(=O)c1ccccc1C(=O)NCC1Cc2ccccc2O1 (centres undefined)	-10.07%
CN(C)c1ccc(NC(=O)NCc2cccs2)cn1	-3.387%
CCc1nnc2n1CCN(C(=O)CN(C)C1CC1)C2	84.19%
CSCCNC(=O)C1CCC(=O)N(C2CCCC2)C1 (centres undefined)	-26.76%
O=C(CC1CC1)N[C@@H]1CN(Cc2ccc(F)cc2)C[C@@H]2CCCO[C@@H]21.O=C(O)C(F)(F)F	-7.276%
COc1cccc(CNCc2nc3ccccc3c(=O)[nH]2)c1	145%
COC(=O)[C@@H](NC(=O)c1coc(COc2cccc(F)c2)n1)C(C)C	-6.139%
O=C(NS(=O)(=O)Cc1ccc(F)cc1)C1CCc2ccccc21 (centres undefined)	9.1%
COC(=O)NCC(=O)N(C)Cc1csc(C)n1	0.6719%
Cc1csc2c(N3CCC(NCCCc4cnn(C)c4)CC3)ncnc12	-7.863%
Cc1cn2c(n1)CCC(NC(=O)c1ccc(CS(C)(=O)=O)o1)C2 (centres undefined)	-5.623%
Cc1cnc(C(=O)N2C[C@@H]3[C@@H](C2)OCC(=O)N3CC2CCCC2)cn1	9.694%
O=C(O)C(F)(F)F.O=C(c1ccco1)N1CCCC2(CN(Cc3cccs3)CCO2)C1 (centres undefined)	7.002%
Cc1nc(N)sc1C(=O)N1CCCC(c2nccn2CCCN(C)C)C1 (centres undefined)	8.356%
COCCNC(=O)CN1CCN(c2nc(C)cs2)C(C)C1 (centres undefined)	5.094%
Cc1cnn(C(C)C2CC2)c1NC(=O)c1ccc(Cn2cnnn2)cc1 (centres undefined)	7.746%
c1cnn(CCN2CCOC(Cn3cncn3)C2)c1 (centres undefined)	-9.191%
Cc1nc(CN2CCN(C(=O)c3cc(C4CC4)on3)CC2)cs1	-4.93%
Cc1c(C(=O)NCC(C)(C)S(C)(=O)=O)cccc1-c1ccccn1	90.41%
Cc1n[nH]c(C)c1CNc1nc(-c2ccco2)nc2c1CCNCC2	0.9084%
Cc1nc(Cn2cc(I)cc(C)c2=O)oc1C	3.254%
Cc1nc(N2CCCC2)nc2c1CN(C(=O)NC(C)C)CC2	102.9%
CCOCc1ncn2c1CN(S(=O)(=O)c1ccc(C)cc1)CC2	1.086%
COc1ccccc1Oc1ncccc1CNC(=O)C1(C)CCCNC1 (centres undefined)	21.66%
CC(C)[C@]1(O)CN(C(=O)C2(Cn3cccn3)CC2)C[C@H]1C	94.9%
CCc1nc(N2CCCC(CO)(CCOC)C2)ncc1C (centres undefined)	2.131%
Cc1nc(N(C)CCCc2nccn2C)c2nc(C)oc2n1	-2.669%
Cc1nc2c(c(C)c1CC(=O)NCc1ccc(F)cc1)c(=O)[nH]n2C	91.6%
